According to PubChem BioAssay (EPA / NIEHS):
Records with an inconclusive call do not appear. Calls of active or inactive are those of the source. How the source made its calls: active means hit-call score of the fitted dose curve at least 0.9, where 1 is the maximum; inconclusive means response in the unintended direction; inactive means score below 0.9.

Assays:
[1] = Tanguay_ZF_120hpf_YSE_legacy: (Legacy) Oregon State University Tanguay Lab 120 Hour Post-fertilization zebrafish Assay for Yolk Sac Edema (AID 2283634)
Outline: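 Dechorionated Tropical 5D wild-type zebrafish embryos were exposed statically, one per well, from 6 to 120 hpf at 28C in 0.64% DMSO. Yolk sac edema was scored present/absent by brightfield at 120 hpf, and dead embryos were excluded.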

[2] = Tanguay_ZF_120hpf_AXIS_legacy: (Legacy) Oregon State University Tanguay Lab 120 Hour Post-fertilization zebrafish Assay for Body Axis Malformation (AID 2283635);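 on AC50: potency for an increased fraction of larvae scored with body axis malformation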
Outline: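 Dechorionated wild-type Tropical 5D zebrafish embryos, one per well, statically exposed from 6 hpf to 120 hpf at 28C in 0.64% DMSO final. Body axis malformation scored present/absent by brightfield microscopy at 120 hpf; dead embryos excluded.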

[3] = Tanguay_ZF_120hpf_EYE_legacy: (Legacy) Oregon State University Tanguay Lab 120 Hour Post-fertilization zebrafish Assay for Eye Malformation (AID 2283636);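 further: binary presence or absence of eye malformation scored by brightfield in 120 hpf larvae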
Outline: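 Static waterborne exposure of dechorionated zebrafish embryos (strain Tropical 5D), 6 to 120 hpf, sealed plates at 28C, 0.64% DMSO vehicle. Eye malformation is scored as a binary endpoint, with gain of signal analysed relative to DMSO.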

[4] = Tanguay_ZF_120hpf_SNOU_legacy: (Legacy) Oregon State University Tanguay Lab 120 Hour Post-fertilization zebrafish Assay for Snout Malformation (AID 2283637)
Outline: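 Dechorionated zebrafish, individually housed from 6 hpf in covered, sealed wells at 28C with 0.64% DMSO vehicle, were examined at 120 hpf for snout malformation. Responses were binary and analysed positive-direction relative to DMSO.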

[5] = Tanguay_ZF_120hpf_JAW_legacy: (Legacy) Oregon State University Tanguay Lab 120 Hour Post-fertilization zebrafish Assay for Jaw Malformation (AID 2283638);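 on AC50: active means more embryos with jaw malformation than DMSO controls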
Outline: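 Dechorionated Tropical 5D wild-type zebrafish embryos, one per well, exposed statically from 6 hpf to 120 hpf at 28C in 0.64% DMSO. Jaw malformation was scored by brightfield microscopy as present or absent. It was not scored in dead embryos.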

[6] = Tanguay_ZF_120hpf_PE_legacy: (Legacy) Oregon State University Tanguay Lab 120 Hour Post-fertilization zebrafish Assay for Pericardial Edema (AID 2283640);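 on AC50: potency for increased incidence of pericardial edema versus DMSO baseline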
Outline: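 Tropical 5D wild-type zebrafish embryos were statically exposed until 120 hpf at 28C, with 0.64% DMSO final. Pericardial edema was scored by brightfield as present or absent; endpoints were not scored in dead embryos.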

[7] = Tanguay_ZF_120hpf_BRAI_legacy: (Legacy) Oregon State University Tanguay Lab 120 Hour Post-fertilization zebrafish Assay for Brain Malformation (AID 2283641)
Outline: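 Tropical 5D wild-type zebrafish embryos exposed statically until 120 hpf at 28C, 0.64% DMSO final, sealed and dark. Brain malformation scored present/absent by brightfield at 120 hpf; dead embryos excluded. Trimethyltin chloride 5uM positive control.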

[8] = Tanguay_ZF_120hpf_SOMI_legacy: (Legacy) Oregon State University Tanguay Lab 120 Hour Post-fertilization zebrafish Assay for Somite Malformation (AID 2283647)
Outline: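 Dechorionated Tropical 5D wild-type zebrafish embryos, one per well from 6 hpf, statically exposed at 28C to 120 hpf in 0.64% DMSO; somite malformation scored present/absent by brightfield; trimethyltin 5 uM positive control; dead embryos not scored.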

[9] = Tanguay_ZF_120hpf_PFIN_legacy: (Legacy) Oregon State University Tanguay Lab 120 Hour Post-fertilization zebrafish Assay for Pectoral Fin Malformation (AID 2283648);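 further: each larva judged yes or no for fin defect by brightfield with dead larvae skipped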
Outline: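 Scoring of pectoral fin malformation was binary, made at 120 hpf on larvae exposed statically from 6 hpf after enzymatic chorion removal. Activity was fitted upward relative to DMSO controls at 0.64% (vol/vol).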

[10] = Tanguay_ZF_120hpf_OTIC_legacy: (Legacy) Oregon State University Tanguay Lab 120 Hour Post-fertilization zebrafish Assay for Otic Vesicle Malformation (AID 2283639)
Outline: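 Statically exposed wild-type 5D zebrafish embryos, kept sealed and dark at 28C through 120 hours post fertilization, were examined by brightfield microscopy for otic vesicle defects. Responses were recorded as present or absent and analysed relative to DMSO.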

## O=Cc1ccco1
[1]
  outcome: inactive
[2]
  outcome: inactive
[3]
  outcome: inactive
[4]
  outcome: inactive
[5]
  outcome: inactive
[6]
  outcome: inactive
[7]
  outcome: inactive
[8]
  outcome: inactive
[9]
  outcome: inactive

## Nc1ccc(Cc2ccc(N)cc2)cc1
[1]
  outcome: inactive
[2]
  outcome: inactive
[3]
  outcome: inactive
[4]
  outcome: inactive
[5]
  outcome: inactive
[10]
  outcome: inactive
[6]
  outcome: inactive
[8]
  outcome: inactive
[9]
  outcome: inactive

## C1=Cc2cccc3cccc1c23
[1]
  outcome: inactive
[2]
  outcome: inactive
[3]
  outcome: inactive
[4]
  outcome: inactive
[5]
  outcome: inactive
[10]
  outcome: inactive
[6]
  outcome: inactive
[7]
  outcome: inactive
[8]
  outcome: inactive
[9]
  outcome: inactive

## Nc1ccc(N=Nc2ccccc2)cc1
[1]
  outcome: inactive
[2]
  outcome: inactive
[3]
  outcome: inactive
[4]
  outcome: inactive
[5]
  outcome: inactive
[10]
  outcome: inactive
[6]
  AC50: 25.6 µM (active)
[7]
  outcome: inactive
[8]
  outcome: inactive
[9]
  outcome: inactive

## CN(C)C(=O)Nc1ccc(Cl)cc1
[1]
  outcome: inactive
[2]
  outcome: inactive
[3]
  outcome: inactive
[4]
  outcome: inactive
[5]
  outcome: inactive
[10]
  outcome: inactive
[6]
  outcome: inactive
[7]
  outcome: inactive
[8]
  outcome: inactive
[9]
  outcome: inactive

## CC(C)N(Cc1ccccc1)C(=O)C(C)(C)C
[1]
  outcome: inactive
[2]
  outcome: inactive
[3]
  outcome: inactive
[4]
  outcome: inactive
[5]
  outcome: inactive
[10]
  outcome: inactive
[6]
  outcome: inactive
[7]
  outcome: inactive
[8]
  outcome: inactive
[9]
  outcome: inactive

## OCCCl
[1]
  outcome: inactive
[2]
  outcome: inactive
[3]
  outcome: inactive
[4]
  outcome: inactive
[5]
  outcome: inactive
[10]
  outcome: inactive
[6]
  outcome: inactive
[7]
  outcome: inactive
[8]
  outcome: inactive
[9]
  outcome: inactive

## CNC(=O)Oc1cccc2c1OC(C)(C)C2
[1]
  outcome: inactive
[2]
  AC50: 6.79 µM (active)
[3]
  outcome: inactive
[4]
  AC50: 43.9 µM (active)
[5]
  AC50: 36 µM (active)
[10]
  outcome: inactive
[6]
  outcome: inactive
[7]
  outcome: inactive
[8]
  outcome: inactive
[9]
  outcome: inactive

## CC(C)(C)C(O)(CCc1ccc(Cl)cc1)Cn1cncn1 (stereo unspecified)
[1]
  outcome: inactive
[2]
  outcome: inactive
[3]
  outcome: inactive
[4]
  outcome: inactive
[10]
  outcome: inactive
[6]
  outcome: inactive
[7]
  outcome: inactive
[8]
  outcome: inactive
